# This is part of a sample that, as a whole, favours compounds with a hit. Of some 83,000 tested, about 20% had one in any assay.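 Activity criterion: percent growth below 10, measured after cells in 96-well plates were exposed to a single compound concentration for 48 hours.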 Values without a mark were called inactive. Calls of active or inactive are those of the source.
# Test system: SW-620 colon
# Assay: NCI-60 one-dose screen, 48 h (100 = growth as untreated, 0 = no growth, -100 = all killed)
# Conditions: 10 µM unless noted
# Experimental: Growth inhibition of the SW-620 human tumor cell line is measured as a screen for anti-cancer activity. Cells are grown in 96 well plates and exposed to the test compound for 48 hours. Compounds are tested at a single concentration, which is 10^-5 M for most compounds. The reported endpoint is percent growth (GI% or GIPRCNT), where numbers from 0 - 100% represent growth inhibition, and numbers from -100% - 0 represent cell death. For example, a value of 40 represents 60% growth inhibition. A value of 0 means no net growth occurred over the course of the experiment. A value of -40 indicates 40% of cells at the beginning of the experiment died by the end of the experiment. A value of -100 means all cells are dead at the end of the experiment.
# NCI-60 Human Tumor Cell Lines Screen was performed using the standard one-dose NCI protocol, which is described in more detail at https://dtp.cancer.gov/discovery_development/nci-60/default.htm.
# Compounds with GIPRCNT values below 10 were considered active. Activity score was based on GIPRCNT using the following formula: […]
# Score is 0 for GIPRCNT values of 100 or above, 50 for GIPRCNT values of 0, and 100 for GIPRCNT values of -100.
row,SMILES,growth
1,Nc1nccc2c1ccn2-c1cccc(NC(=O)c2ccc(N3CCOCC3)c(C(F)(F)F)c2)c1,25.5%
2,c1nc(SC2=NCCN2)c2[nH]cnc2n1,58.5%
3,Nn1c(CN2CCN(c3cc4c(cc3F)c(=O)c(C(=O)O)cn4C3CC3)CC2)n[nH]c1=S,105%
4,O=C(Nc1ccc(-n2ccc3c(NC(=O)c4ccccc4)ncnc32)cc1)Nc1ccc(Cl)c(C(F)(F)F)c1,12.6%
5,O=C(Nc1ccccc1Cl)c1c[nH]c(=O)c(-c2ccc(N3CCCOC4(CC4)C3)cc2)c1,78.1%
6,CC1=C[S+](c2ccccc2)c2cccc3cc4ccccc4c1c23 (stereo not given),-13.4% (active)
7,COc1ccc2c(c1)nnn1c3ncccc3c(N=O)c21,-80.3% (active)
8,S=c1ssnc1-c1ccccn1,5.79% (active)
9,O=C(Cn1c2ccccc2c2ccncc21)N/N=C/c1c[nH]c2ccccc12,34.3%
10,COc1cc2c(cc1OCCCCC(=O)Nc1ccc(-c3nc4ccccc4s3)cc1)N=C[C@@H]1CCCN1C2=O,-16.9% (active)
11,COc1ccc2c(c1)C(=O)/C(=C/c1cccc(OCC(=O)c3ccccc3)c1)O2,-82.7% (active)
12,NC(CSC(c1ccccc1)(c1ccccc1)c1ccc(F)cc1)C(=O)O (stereo not given),30.1%
13,Cc1cc(NC(=O)c2cccc(C(F)(F)F)c2)ccc1-n1ccc2c(NC(=O)c3ccccc3)nccc21,110%
14,Nc1ncc(-c2ccc3ncnc(Nc4ccc(F)c(Cl)c4)c3c2)cn1,66.4%
15,Clc1ccc(CN2COc3c(ccc4cccnc34)C2)cc1Cl,18%
16,O=C(O)c1cc2ccccc2cc1Nc1ccccc1,105%
17,O=C(CNc1cccnc1)Nc1ccc(C(=O)/C=C/c2ccc(Cl)cc2)cc1,74.3%
18,COc1ccc(C[C@H](N)C(=O)N[C@@H]2[C@@H](CO)OC(n3cnc4c(N(C)C)ncnc43)[C@@H]2O)cc1 (stereo not given in full),-67.8% (active)
19,COc1ccc(-c2nnc(NC(=O)CN3CCN(c4cc5c(cc4F)c(=O)c(C(=O)O)cn5C4CC4)CC3)s2)cc1OC,105%
20,COc1ccc(-c2nnc(SCC(=O)Nc3ccc(C(=O)/C=C/c4ccc(Cl)cc4)cc3)o2)cc1OC,101%

row,SMILES,growth
1,Cc1cn(-c2nc3c(c(NCc4ccccc4)n2)COCC3)c2cccc(C(N)=O)c12,86.1% [0.5 µM]
2,Nc1ncnc2c1ccn2-c1cccc(NC(=O)c2cccc(C(F)(F)F)c2)c1,90.2%
3,COc1cccc(C2CC(c3cc(OC)c(OC)c(OC)c3)=NN2)c1 (stereo not given),51.7%
4,CC(C)(C)NC(C1=CC(C)(C)c2ccccc2C1=O)c1ccccc1 (stereo not given),-82.3% (active)
5,Nc1ncnc2c1c(-c1ccc(Oc3ccccc3)cc1)nn2C[C@H]1SSC[C@@H]1O,51.1%
6,Cc1c(F)cccc1NC(=O)c1sc2nc3c(cc2c1N)CCCCC3,25%
7,COc1ccc(C(=O)NC(=O)Nc2ccc3c(c2)NC(=O)/C3=C\c2[nH]c(C)c(C(=O)O)c2C)c(F)c1,55%
8,COc1ccccc1C(OC(C)=O)OC(C)=O,108%
9,O=S(=O)(O)c1ccc(F)cc1,103%
10,N#Cc1c(N)nc2c(c1N)C(c1ccc(Cl)cc1)C1=C(CCCC1=O)N2c1sc2c(c1C#N)CCCC2 (stereo not given),107%
11,Nc1nc2ccc(CNc3ccc(C(=O)NC(CC(=O)O)C(=O)O)cc3)cc2c(=O)[nH]1 (stereo not given),31.8%
12,CN1CCN(CC(O)COc2c(Br)c(Br)c(Br)c3c2OC(C)(C)C3)CC1 (stereo not given),47.3%
13,CN(C)c1ccc(/C=N/N=C(N)N)cc1,37.4%
14,CCC1S/C(=N\N=C(/C)c2cc3ccccc3o2)N(c2ccccc2)C1=O (stereo not given),106%
15,COc1ccc(CCNC=O)cc1OC,93.4%
16,O=C(Nc1ccc(-n2cc(-c3ccncc3)c(-c3ccc(O)c(Cl)c3)n2)cc1)Nc1ccc(Cl)c(C(F)(F)F)c1,19.6%
17,CCCCNc1cc(C(=O)O)cc(S(N)(=O)=O)c1Oc1ccccc1,99.1%
18,C#C[C@H](O)/C=C/CCCCCCC#C[C@H](O)CC[C@@H](O)C#CCCCCCC/C=C/[C@@H](O)C#C,71.9%
19,O=C(Nc1ccc(F)cc1)Nc1ccc(Br)c(C(F)(F)F)c1,19.8%
20,CN1CCN(C(=O)/C=C/c2ccc([N+](=O)[O-])o2)CC1,82%
